Out of some 5,500 compounds screened, about 2,000 (36%) were called active. Not shown: some 18% with an inconclusive outcome. Some of the results follow. Unmarked numbers belong to inactive results. Rule as the data show it: active = normalized growth mostly below about 0.91 (no sharp cut-off); inconclusive = no clear call, values can overlap the other calls; inactive = mostly above about 0.92.
Assay: chemical genetic growth profiling, strain panel (AID 1159580);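 also: tested at 20 µM; growth read once vehicle control cultures reached saturation at 30 °C; 1 = growth at the plate median or of vehicle wells; lower values mean less growth of the strain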
Details: growth OD
[1] = S. cerevisiae deletion strains, locus YDL101C, strain DUN1, hits give low values
[2] = S. cerevisiae deletion strains, locus YHR030C, strain SLT2, hits give low values

`Cc1onc(-c2c(F)cccc2Cl)c1C(=O)Oc1ccccc1` gave a normalized growth (S. cerevisiae deletion strains, locus YAL013W, strain DEP1, hits give low values) of 0.964, a normalized growth (S. cerevisiae deletion strains, locus YBR229C, strain ROT2, hits give low values) of 0.962 and a normalized growth (S. cerevisiae deletion strains, locus YCL061C, strain MRC1, hits give low values) of 0.963. The normalized growth [1] was 0.938, the normalized growth (S. cerevisiae deletion strains, locus YDL134C, strain PPH21, hits give low values) was 0.993 and the normalized growth (S. cerevisiae deletion strains, locus YDR150W, strain NUM1, hits give low values) was 0.943. The normalized growth (S. cerevisiae deletion strains, locus YEL061C, strain CIN8, hits give low values) was 0.908 (active), the normalized growth (S. cerevisiae deletion strains, locus YGR078C, strain PAC10, hits give low values) was 0.945 and the normalized growth [2] was 0.727. The normalized growth (S. cerevisiae deletion strains, locus YHR087W, strain rtc3, hits give low values) was 0.948, the normalized growth (S. cerevisiae deletion strains, locus YJR043C, strain POL32, hits give low values) was 0.951 and the normalized growth (S. cerevisiae deletion strains, locus YJR075W, strain HOC1, hits give low values) was 0.939. The normalized growth (S. cerevisiae deletion strains, locus YLR039C, strain RIC1, hits give low values) was 0.857, the normalized growth (S. cerevisiae deletion strains, locus YLR058C, strain SHM2 (second series), hits give low values) was 0.973 and the normalized growth (S. cerevisiae deletion strains, locus YLR085C, strain ARP6, hits give low values) was 0.838. It also gave a normalized growth (S. cerevisiae deletion strains, locus YLR262C, strain YPT6, hits give low values) of 0.839, a normalized growth (S. cerevisiae deletion strains, locus YML094W, strain GIM5, hits give low values) of 0.978 and a normalized growth (S. cerevisiae deletion strains, locus YMR219W, strain ESC1, hits give low values) of 0.966. For the same molecule, the normalized growth (S. cerevisiae deletion strains, locus YMR263W, strain SAP30, hits give low values) was 0.979, the normalized growth (S. cerevisiae deletion strains, locus YMR307W, strain GAS1, hits give low values) was 0.705 and the normalized growth (S. cerevisiae deletion strains, locus YNL153C, strain GIM3, hits give low values) was 0.984. The normalized growth (S. cerevisiae deletion strains, locus YNL298W, strain CLA4 (second series), hits give low values) was 0.98, the normalized growth (S. cerevisiae deletion strains, locus YNL322C, strain KRE1, hits give low values) was 0.973 and the normalized growth (S. cerevisiae deletion strains, locus YNR030W, strain Alg12, hits give low values) was 0.989. For the same molecule, the normalized growth (S. cerevisiae deletion strains, locus YPL055C, strain LGE1, hits give low values) was 0.97, the normalized growth (S. cerevisiae deletion strains, locus YPL241C, strain CIN2, hits give low values) was 0.994 and the normalized growth (S. cerevisiae deletion strains, locus YPR135W, strain CTF4, hits give low values) was 0.948. The normalized growth (S. cerevisiae strains, strain wild type, hits give low values) was 0.935.
`CCCCCCCCCCCC(=O)NOC(=O)c1c(-c2c(Cl)cccc2Cl)noc1C` showed a normalized growth (S. cerevisiae deletion strains, locus YAR019C, strain CDC15, hits give low values) of 0.984, a normalized growth (S. cerevisiae deletion strains, locus YBL105C, strain PKC1, hits give low values) of 0.986 and a normalized growth (S. cerevisiae deletion strains, locus YBR135W, strain CKS1, hits give low values) of 0.984. For the same molecule, the normalized growth (S. cerevisiae deletion strains, locus YBR136W, strain MEC1, hits give low values) was 0.985, the normalized growth (S. cerevisiae deletion strains, locus YBR160W, strain CDC28, hits give low values) was 0.998 and the normalized growth (S. cerevisiae deletion strains, locus YDL017W, strain CDC7, hits give low values) was 0.986. The normalized growth (S. cerevisiae deletion strains, locus YDL028C, strain MPS1, hits give low values) was 0.988, the normalized growth [1] was 0.999 and the normalized growth (S. cerevisiae deletion strains, locus YDL108W, strain KIN28, hits give low values) was 0.982. For the same molecule, the normalized growth (S. cerevisiae deletion strains, locus YDL132W, strain cdc53, hits give low values) was 0.986, the normalized growth (S. cerevisiae deletion strains, locus YDL214C, strain PRR2, hits give low values) was 0.948 and the normalized growth (S. cerevisiae deletion strains, locus YDR052C, strain DBF4, hits give low values) was 0.997. It also gave a normalized growth (S. cerevisiae deletion strains, locus YDR054C, strain cdc34, hits give low values) of 0.988, a normalized growth (S. cerevisiae deletion strains, locus YDR226W, strain ADK1, hits give low values) of 0.981 and a normalized growth (S. cerevisiae deletion strains, locus YDR477W, strain SNF1, hits give low values) of 0.818. It also gave a normalized growth (S. cerevisiae deletion strains, locus YER123W, strain YCK3, hits give low values) of 0.656, a normalized growth (S. cerevisiae deletion strains, locus YER133W, strain GLC7, hits give low values) of 0.779 and a normalized growth (S. cerevisiae deletion strains, locus YFL009W, strain cdc4, hits give low values) of 0.99. It also gave a normalized growth (S. cerevisiae deletion strains, locus YFL029C, strain CAK1, hits give low values) of 0.989, a normalized growth (S. cerevisiae deletion strains, locus YFR003C, strain YPI1, hits give low values) of 0.984 and a normalized growth (S. cerevisiae deletion strains, locus YFR019W, strain FAB1, hits give low values) of 0.874. For the same molecule, the normalized growth (S. cerevisiae deletion strains, locus YFR028C, strain CDC14, hits give low values) was 0.996, the normalized growth (S. cerevisiae deletion strains, locus YGR040W, strain KSS1, hits give low values) was 0.838 and the normalized growth (S. cerevisiae deletion strains, locus YGR052W, strain FMP48, hits give low values) was 0.641. For the same molecule, the normalized growth (S. cerevisiae deletion strains, locus YGR092W, strain DBF2, hits give low values) was 0.586, the normalized growth [2] was 0.139 (active) and the normalized growth (S. cerevisiae deletion strains, locus YHR079C, strain IRE1, hits give low values) was 0.139 (active). For the same molecule, the normalized growth (S. cerevisiae deletion strains, locus YHR082C, strain KSP1, hits give low values) was 0.9, the normalized growth (S. cerevisiae deletion strains, locus YHR205W, strain SCH9, hits give low values) was 0.586 and the normalized growth (S. cerevisiae deletion strains, locus YIL147C, strain SLN1, hits give low values) was 0.984. The normalized growth (S. cerevisiae deletion strains, locus YJL095W, strain BCK1, hits give low values) was 0.117 (active), the normalized growth (S. cerevisiae deletion strains, locus YJL128C, strain PBS2, hits give low values) was 1 and the normalized growth (S. cerevisiae deletion strains, locus YJL157C, strain FAR1, hits give low values) was 0.909. For the same molecule, the normalized growth (S. cerevisiae deletion strains, locus YJR016C, strain ILV3, hits give low values) was 0.984, the normalized growth (S. cerevisiae deletion strains, locus YJR066W, strain TOR1 (second series), hits give low values) was 0.451 (active) and the normalized growth (S. cerevisiae deletion strains, locus YJR066W, strain TOR1, hits give low values) was 0.583. It also gave a normalized growth (S. cerevisiae deletion strains, locus YKL048C, strain ELM1, hits give low values) of 0.995, a normalized growth (S. cerevisiae deletion strains, locus YKL067W, strain YNK1, hits give low values) of 0.944 and a normalized growth (S. cerevisiae deletion strains, locus YKL101W, strain HSL1, hits give low values) of 0.961. The normalized growth (S. cerevisiae deletion strains, locus YKL193C, strain SDS22, hits give low values) was 0.979, the normalized growth (S. cerevisiae deletion strains, locus YKL203C, strain TOR2, hits give low values) was 0.66 (active) and the normalized growth (S. cerevisiae deletion strains, locus YLR113W, strain HOG1, hits give low values) was 0.415 (active). For the same molecule, the normalized growth (S. cerevisiae deletion strains, locus YLR133W, strain CKI1, hits give low values) was 0.905, the normalized growth (S. cerevisiae deletion strains, locus YLR403W, strain SFP1, hits give low values) was 0.553 (active) and the normalized growth (S. cerevisiae deletion strains, locus YML070W, strain DAK1, hits give low values) was 0.692. It also gave a normalized growth (S. cerevisiae deletion strains, locus YMR001C, strain CDC5, hits give low values) of 0.982, a normalized growth (S. cerevisiae deletion strains, locus YMR205C, strain PFK2 (second series), hits give low values) of 0.935 and a normalized growth (S. cerevisiae deletion strains, locus YMR277W, strain FCP1, hits give low values) of 0.977. It also gave a normalized growth (S. cerevisiae deletion strains, locus YNL006W, strain LST8, hits give low values) of 0.992, a normalized growth (S. cerevisiae deletion strains, locus YNL020C, strain ARK1, hits give low values) of 0.915 and a normalized growth (S. cerevisiae deletion strains, locus YNL161W, strain CBK1, hits give low values) of 0.992. The normalized growth (S. cerevisiae deletion strains, locus YNL183C, strain NPR1, hits give low values) was 0.571 (active), the normalized growth (S. cerevisiae deletion strains, locus YNL207W, strain RIO2, hits give low values) was 0.966 and the normalized growth (S. cerevisiae deletion strains, locus YNL222W, strain SSU72, hits give low values) was 0.988. For the same molecule, the normalized growth (S. cerevisiae deletion strains, locus YNL307C, strain MCK1 (second series), hits give low values) was 0.69, the normalized growth (S. cerevisiae deletion strains, locus YOL078W, strain AVO1, hits give low values) was 0.98 and the normalized growth (S. cerevisiae deletion strains, locus YOL136C, strain PFK27, hits give low values) was 0.867. The normalized growth (S. cerevisiae deletion strains, locus YOR061W, strain CKA2, hits give low values) was 0.886, the normalized growth (S. cerevisiae deletion strains, locus YOR119C, strain RIO1, hits give low values) was 0.578 (active) and the normalized growth (S. cerevisiae deletion strains, locus YOR231W, strain MKK1, hits give low values) was 0.689. For the same molecule, the normalized growth (S. cerevisiae deletion strains, locus YOR329C, strain SCD5, hits give low values) was 0.991, the normalized growth (S. cerevisiae deletion strains, locus YPL031C, strain PHO85, hits give low values) was 0.795 and the normalized growth (S. cerevisiae deletion strains, locus YPL153C, strain RAD53, hits give low values) was 0.533 (active). The normalized growth (S. cerevisiae deletion strains, locus YPL204W, strain HRR25, hits give low values) was 0.63 (active), the normalized growth (S. cerevisiae deletion strains, locus YPL209C, strain IPL1, hits give low values) was 0.991 and the normalized growth (S. cerevisiae deletion strains, locus YPL256C, strain CLN2, hits give low values) was 0.697 (active). The normalized growth (S. cerevisiae deletion strains, locus YPR025C, strain CCL1, hits give low values) was 0.993, the normalized growth (S. cerevisiae deletion strains, locus YPR106W, strain ISR1, hits give low values) was 1 and the normalized growth (S. cerevisiae deletion strains, locus YPR111W, strain DBF20, hits give low values) was 1.01. It also gave a normalized growth (S. cerevisiae deletion strains, strain NNK1, hits give low values) of 0.996 and a normalized growth (S. cerevisiae deletion strains, strain TSCII, hits give low values) of 0.991.

— PubChem BioAssay AID1159580 (chemical genetic matrix, 2015)
